Experimental findings from PubChem BioAssay AID1578 (Sanford-Burnham Center for Chemical Genomics, 2009) are described below.

Out of some 290,000 compounds screened, about 3,000 (1%) were called active. Rule as the data show it: active = inhibition mostly above about 36% (no sharp cut-off); inactive = mostly below about 34%. Shown is part of a subset that was picked to be rich in actives.

This assay is described as follows: inhibition of NOD1-driven NF-kB reporter – cell-based, luminescence, uHTS, primary screen (AID 1578).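 Also: HEK-293T reporter cells stimulated with the NOD1 agonist gamma-tri-DAP.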 The note with it: NOD1-driven NF-kB luciferase reporter cells, at 4 µM, hits give high values.
The inhibition is the relative decrease from the control value, in per cent. For `Cc1ccccc1-n1nc2c(c1NC(=O)C(C)C)CS(=O)(=O)C2`, the inhibition was -6.5% (inactive).

In the case of `N=C1C(c2nc3ccccc3s2)=C(O)CN1NC(=O)c1ccc([N+](=O)[O-])cc1`, the inhibition is 102% (active).

As to `O=C(C1CCN(c2ccc(N3CCOCC3)nn2)CC1)N1CCN(c2ccc(F)cc2)CC1`, the inhibition is -18.2% (inactive).

For the molecule `O=C(N/N=C/c1ccc([N+](=O)[O-])o1)c1ccc(O)cc1`, the inhibition is 6.8% (inactive).

On to `CC(=O)N1CCn2c3c(c(=O)c4cc(C)ccc42)CCC31` (centres undefined), for which the inhibition was -6.4% (inactive).

As for `CC(C)(C)NC(=S)N/N=C/c1cccnc1`, the inhibition was -10.2% (inactive).

With `CCOC(=O)CSc1nc2c(sc(=S)n2Cc2ccco2)c(=O)n1-c1ccccc1`, the inhibition was 16.8% (inactive).

As for `CCN(CC)c1ccc(/C=N/NC(=O)Nc2ccccc2)cc1`, the inhibition is -54% (inactive).

For the molecule `CCN(CC)C(=O)Oc1ccc2ccccc2c1Cl`, the inhibition was -86.7% (inactive).

For the molecule `CCN(CC)C(=O)c1sc(NC(=S)N2CCN(C(=O)C3CCCO3)CC2)c(C(=O)OC)c1C` (centres undefined), the inhibition is 2.3% (inactive).

With `CCCc1sc(N/N=C/c2ccccn2)nc1-c1ccc(Br)cc1`, the inhibition is -37.7% (inactive).

Turning to `O=C(CSCc1cnn(-c2ccccc2)c1-n1cccc1)NCc1ccccn1`, the inhibition is -18.4% (inactive).

With `CC1CCC(C(=O)NC(C(=O)N2CCN(c3ccccn3)CC2)C(C)C)CC1` (centres undefined), the inhibition was 68% (active).

With `Clc1ccc(-n2ncc3c(N4CCCCCC4)ncnc32)cc1`, the inhibition is 78.4% (active).

In the case of `Cc1ccc(NC(=O)CN2C(=O)S/C(=C\c3ccc(C(=O)O)cc3)C2=O)cc1`, the inhibition was -12.7% (inactive).

For `CC(C)NC(=O)CCCc1c[nH]c2ccccc12`, the inhibition was -33% (inactive).

Take `CC1(C)CC(=O)C(Sc2ccc(Br)cc2)=C(O)C1`: the inhibition is -57.7% (inactive).

On to `CCCN(CC(=O)Nc1ccc(C(C)=O)cc1)CC(=O)Nc1ccccc1C`, for which the inhibition is -32.2% (inactive).

Turning to `CCOc1ccc(NC(=O)Nc2cccc(C(=O)O)c2)cc1`, the inhibition was 97.4% (active).

With `CCOC(=O)CN1C(=O)S/C(=C\c2ccc3c(c2)OCO3)C1=O`, the inhibition is 16.9% (inactive).

Consider `CCOc1cc(/C=N/NC(=O)C(=O)NCc2ccc3c(c2)OCO3)ccc1OCC(=O)N1CCOCC1`, for which the inhibition is -4.3% (inactive).

As for `c1ccc2c(CSc3ncnc4nc[nH]c34)cccc2c1`, the inhibition is 71.3% (active).

`CN1C(=O)C2(C(C#N)=C(N)N(c3cc(Cl)cc(Cl)c3)C3=C2C(=O)CC(C)(C)C3)c2ccccc21` (centres undefined): the inhibition is -0.6% (inactive).

Regarding `Cc1cc(C(=O)COC(=O)c2ccc(O)cc2)c(C)n1Cc1ccco1`, the inhibition is -37.3% (inactive).

`Cc1ccc(CN2CCSc3ccc(C(=O)N4CCN(c5ncccn5)CC4)cc32)cc1`: the inhibition was 34.2% (active).

`CCC(=O)Nc1nc2ccccc2n1CCN(CC)CC`: the inhibition was -9.6% (inactive).

As to `Cc1ccc(C(C(=O)NC2CCCC2)N(C(=O)Cc2cccs2)c2ccc3c(c2)OCCO3)cc1` (centres undefined), the inhibition is -7.5% (inactive).

For `Cc1cc(NC(=O)CCC(=O)N(CC(=O)NC2CCCC2)c2cccc(F)c2)no1`, the inhibition is -29.1% (inactive).

In the case of `C[C@]12CC(O)C3C(CCC4=CC(=O)CC[C@@]43C)C1CCC2c1csc(-c2ccccc2)n1` (some centres undefined), the inhibition was 15.3% (inactive).

As to `CCN(CC)C(=S)SSC(=S)N(CC)CC`, the inhibition is 91.1% (active).

As to `CC(=O)Nc1ccc2[nH]c3ccccc3c2c1`, the inhibition is -15.1% (inactive).

Take `N#CC1=C(N2CCCCC2)c2cc3c(n2C1=O)CCCC3`: the inhibition was 7.7% (inactive).

Take `COc1ccc(CCNC(=O)CN(c2ccc(OC)c(OC)c2)S(=O)(=O)c2ccc(C)cc2)cc1`: the inhibition was 32.6% (inactive).

For the molecule `Oc1cccc(/C=N/Nc2cccc3cccnc23)c1`, the inhibition was -66.8% (inactive).

For `O=C(CNS(=O)(=O)c1ccc(Br)cc1)Nc1ccc2c(c1)OCCO2`, the inhibition is -27.7% (inactive).

As to `O=C1C=C(NC2=CC3OC(c4ccccc4)OCC3OC2=O)CCC1` (centres undefined), the inhibition is -24.3% (inactive).

On to `COCCCNC(=S)Nc1cc2oc3ccccc3c2cc1OC`, for which the inhibition was 5.2% (inactive).

For `Nc1ccc(Oc2ccc(Br)cc2)cc1`, the inhibition was -35.5% (inactive).

For `CC1=Nn2c(nc(-c3ccccc3)c2-c2ccccc2)NC(=O)C1Br` (centres undefined), the inhibition was 1.4% (inactive).

For the molecule `CC(Sc1nc(N)cc(=O)[nH]1)C(=O)NC1CCCCC1` (centres undefined), the inhibition was -12% (inactive).

Turning to `CCOC(=O)c1c(C)[nH]c(C)c1S(=O)(=O)N(C)CC(=O)NCc1cccc(Br)c1`, the inhibition was -19.6% (inactive).

For the molecule `O=C1OCCC1Sc1nnc(-c2ccccc2)o1` (centres undefined), the inhibition is 0.8% (inactive).

`CCOc1ccc(NC(=O)CS(=O)CC(=O)N(CC(=O)NC(C)(C)C)C2CCCC2)cc1` (centres undefined): the inhibition is -23.1% (inactive).

With `Cc1cc(C(=O)COC(=O)c2ccc(O)cc2)c(C)n1CC1COc2ccccc2O1` (centres undefined), the inhibition was -9.9% (inactive).

For the molecule `COc1ccc(-c2[nH]c(-c3ccc(Cl)cc3)nc2SCC(=O)Nc2nccs2)cc1`, the inhibition was -3.8% (inactive).

For `Clc1ccc(-c2nnc(C3CCCCC3)o2)cc1`, the inhibition was 70.8% (active).

As to `O=C(NNC1=C(C(=O)C(F)(F)F)CCC1)c1cccc(O)c1`, the inhibition is -26.1% (inactive).

`O=c1c2sc(-c3ccccc3)cc2nc2n1CCC2`: the inhibition was -26.3% (inactive).

On to `COCCNC(=O)c1cc2cc3ccc(OC)cc3nc2o1`, for which the inhibition was 4.6% (inactive).

With `Cc1ccc(Cn2nnc3c(=O)n(Cc4cc(C)ccc4C)cnc32)cc1`, the inhibition is -9.7% (inactive).

`COc1ccc(NC(=O)CSc2ccc(-c3sc(C)nc3C)nn2)cc1`: the inhibition was -17.2% (inactive).

`CC(CC(=O)O)CC(=O)Nc1cc([N+](=O)[O-])ccc1O` (centres undefined): the inhibition is -14.6% (inactive).

Turning to `COc1ccc(C2C(C(=O)N3CCC(C)CC3)c3ccccc3C(=O)N2C)cc1` (centres undefined), the inhibition is -14.1% (inactive).

For the molecule `Cc1ccc(Cl)cc1N1CCN(S(=O)(=O)c2ccc3[nH]c(=O)ccc3c2)CC1`, the inhibition is 5.1% (inactive).

For the molecule `CCOC(=O)c1c(C)sc2c1N(C(=O)CN(CC)CC)c1cc(Cl)ccc1S2`, the inhibition was -0.4% (inactive).

Turning to `COc1ccc(NS(=O)(=O)c2ccc3oc4ccccc4c3c2)cn1`, the inhibition was 56.6% (inactive).

Turning to `CS(=O)(=O)N(CC(=O)Nc1cccnc1)c1ccc2c(c1)OCCO2`, the inhibition was -12.2% (inactive).

`CCOC(=O)c1c(CN2CCOCC2)n(-c2ccccc2)c2cc(Br)c(OC)cc12`: the inhibition is 30.8% (inactive).

In the case of `S=C(Nc1ccccc1)N1CCN(c2ccccn2)CC1`, the inhibition was -29.8% (inactive).

On to `Cc1oc2c(c(=O)c1C)C(=O)CC(c1ccccc1)C2` (centres undefined), for which the inhibition is -15.6% (inactive).

For `Cc1ccc(C(=O)N/N=C\c2ccc([N+](=O)[O-])o2)cn1`, the inhibition was 13.2% (inactive).

Turning to `O=C(Nc1ncc([N+](=O)[O-])s1)c1cccc([N+](=O)[O-])c1`, the inhibition was 10.4% (inactive).

As to `COc1cc(NC(=O)CN2C(=O)CN(C)C2=O)c(C)cc1[N+](=O)[O-]`, the inhibition was -27.7% (inactive).

Turning to `CC(C)[C@H]1COC(NC2=N[C@@H](C(C)C)CO2)=N1`, the inhibition was 75.5% (active).

Turning to `Cc1cc(Cl)c(S(=O)(=O)Nc2cc(S(=O)(=O)N3CCOCC3)ccc2F)cc1OCC(N)=O`, the inhibition is -11.8% (inactive).

With `C=CCOn1c(=O)c(-c2ccc(F)cc2)[n+]([O-])c2ccccc21`, the inhibition was 3.1% (inactive).

As to `O=C(Cc1ccccc1)NCCc1cn2ccsc2n1`, the inhibition is -3.8% (inactive).

As to `Cc1cc(C)n(Cc2ccc(Cl)c(Cl)c2)c(=O)c1S(=O)(=O)c1ccccc1`, the inhibition was 5.3% (inactive).

With `CC(=O)c1cc2c(cc1NC(=O)CCC1CCCC1)OCO2`, the inhibition was 71.2% (active).

`C[C@]1(C(=O)NCCc2c[nH]c3ccccc23)C=C[C@@H](Cc2ccccc2)N1C(=O)c1ccccc1`: the inhibition was 84.6% (active).

With `Cc1ccc(C(=O)NCc2ccc(F)cc2)cc1NC1=NC2CS(=O)(=O)CC2S1` (centres undefined), the inhibition was -41.2% (inactive).

For the molecule `O=[N+]([O-])c1cc([N+](=O)[O-])c(Oc2c(Cl)cccc2Cl)cc1NN1CCCCC1`, the inhibition was -4.9% (inactive).

With `CCCC(=O)NC(c1cccs1)c1cc(Cl)c2cccnc2c1O` (centres undefined), the inhibition is 55.3% (active).

As to `NS(=O)(=O)c1cc(C(=O)N2CCNC(=O)C2)ccc1Cl`, the inhibition is 70.4% (active).

For the molecule `Cc1cc(NS(=O)(=O)c2ccc(NC(=S)NC(=O)c3ccncc3)cc2)no1`, the inhibition was -4.1% (inactive).

As for `Clc1cccc(CN2CCc3c([nH]c4ccccc34)C2)c1`, the inhibition is 73.3% (active).

On to `Cc1ccc(C2CC(c3cccs3)=NN2C(=O)CCl)cc1` (centres undefined), for which the inhibition is 95.3% (active).

As to `Cc1cc(C)c(C2C(C#N)=C(N)Oc3n[nH]c(C)c32)cc1CN1CCOCC1` (centres undefined), the inhibition was -16% (inactive).

For `Cc1cc(C)cc(NC(=O)c2ccc(CSc3nnnn3C)cc2)c1`, the inhibition was -44.7% (inactive).

As to `Cn1cc(CNCc2ccc(OC(F)(F)F)cc2)c(-c2ccc3c(c2)OCCO3)n1`, the inhibition is 75.4% (active).

On to `COc1cccc(/C=N/Nc2ccc(C(=O)O)cc2)c1O`, for which the inhibition was 104% (active).

As to `CC(C)(C)c1cc(C(c2cccnc2)N2CCN(CCO)CC2)cc(C(C)(C)C)c1O` (centres undefined), the inhibition was 67.2% (active).

As to `O=C(O)CC(NC(=O)C1CCCCC1)c1ccc(OC2CCCC2)cc1` (centres undefined), the inhibition was 65.3% (active).

`Cc1c(C(=O)Nc2ccccc2)sc2nc(-c3ccccc3)cn12`: the inhibition was -15.4% (inactive).

In the case of `CC(C)[C@H](NC(=O)N1CCn2c1nc1ccccc12)C(=O)N[C@@H](C(=O)O)c1ccccc1`, the inhibition is 1.1% (inactive).

Regarding `COc1ccc(NS(=O)(=O)c2ccc(Br)cc2)cn1`, the inhibition is -35.5% (inactive).

For `Cc1c(NC(=O)Nc2cccc(C#N)c2)c(=O)n(-c2ccccc2)n1C`, the inhibition was -8.2% (inactive).

Regarding `CCn1cc(CN2CCc3c([nH]c4ccccc34)C2c2ccc(F)c(OC)c2)c(C)n1` (centres undefined), the inhibition was -23.6% (inactive).

With `COc1ccc(C(=O)/C=C/Nc2ccc(S(=O)(=O)Nc3nc(C)cc(C)n3)cc2)cc1OC`, the inhibition was -18.8% (inactive).

With `COC(=O)c1c(NC(=O)C2CCC2)sc(C(=O)N(C)C)c1C`, the inhibition is -8.7% (inactive).

Turning to `O=C(COC(=O)c1cc(-c2ccc(Cl)s2)nc2ccccc12)NCc1ccco1`, the inhibition was -9.8% (inactive).

Regarding `COC(=O)C1(CCSC)NC(c2ccco2)C2C(=O)N(C)C(=O)C21` (centres undefined), the inhibition is -7.2% (inactive).

As for `CCc1nc(SCC(=O)N2CCC(Cc3ccccc3)CC2)c2c(=O)n(C)c(=O)n(C)c2n1`, the inhibition is 34% (inactive).

For the molecule `CCCCCc1ccc(-c2ccc(/C=C/C(=O)O)cc2)nc1`, the inhibition is -27.7% (inactive).
